Data from PubChem BioAssay AID1347418 (Sanford-Burnham Center for Chemical Genomics, 2020).
Among all 1,300 compounds or so, about 750 (58%) were called active. The list shows a part of the results.

Target: Sulfhydryl oxidase 1 (Homo sapiens) (UniProt O00391)
Assay: QSOX1 enzyme inhibitors, primary screen, biochemical, ROS-Glo H2O2 luminescence, HTS (AID 1347418)
Details: recombinant QSOX1, ROS-Glo H2O2 luminescence; at 12.5 µM; active compounds read high; active = any value above zero

Chain of Sulfhydryl oxidase 1 (Homo sapiens) (O00391 whole entry, looked up): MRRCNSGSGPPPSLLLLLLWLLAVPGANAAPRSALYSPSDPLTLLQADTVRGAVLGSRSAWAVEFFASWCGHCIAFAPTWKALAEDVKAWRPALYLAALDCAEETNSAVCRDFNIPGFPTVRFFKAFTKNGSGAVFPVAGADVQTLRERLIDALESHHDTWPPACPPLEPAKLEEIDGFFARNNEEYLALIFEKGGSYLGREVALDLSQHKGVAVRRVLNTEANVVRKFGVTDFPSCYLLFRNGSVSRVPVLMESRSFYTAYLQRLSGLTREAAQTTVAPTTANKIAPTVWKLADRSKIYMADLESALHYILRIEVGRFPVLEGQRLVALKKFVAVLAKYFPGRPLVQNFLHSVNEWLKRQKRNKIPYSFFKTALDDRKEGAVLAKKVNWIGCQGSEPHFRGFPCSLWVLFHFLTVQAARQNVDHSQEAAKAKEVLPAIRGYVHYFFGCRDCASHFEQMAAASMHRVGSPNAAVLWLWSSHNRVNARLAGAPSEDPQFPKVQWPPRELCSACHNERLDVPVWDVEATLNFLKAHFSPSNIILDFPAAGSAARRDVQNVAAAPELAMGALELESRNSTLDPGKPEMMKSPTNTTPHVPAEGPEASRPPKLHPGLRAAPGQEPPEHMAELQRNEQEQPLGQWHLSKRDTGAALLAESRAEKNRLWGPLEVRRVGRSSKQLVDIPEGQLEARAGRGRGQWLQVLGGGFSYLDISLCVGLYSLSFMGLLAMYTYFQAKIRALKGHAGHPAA

inhibition, inactive:
CC(C)(C)[C@]1(O)CCN2C[C@H]3c4ccccc4CCc4cccc(c43)[C@@H]2C1 -0.1%, CN(Cc1cnc2nc(N)nc(N)c2n1)c1ccc(C(=O)N[C@@H](CCC(=O)O)C(=O)O)cc1 -2.2%, CCN(CC)c1ncnc2c1ncn2[C@@H]1O[C@H](COP(=O)(O)OP(=O)(O)C(Br)(Br)P(=O)(O)O)[C@@H](O)[C@H]1O -1%, CCc1ccc(/C=C2/SC(=S)NC2=O)cc1 -3%, CCCCCCCCCCCCCCCC(=O)NCCO -1.3%, COc1ccc(/C=C2\COc3ccc(C)cc3C2=O)cc1O -1.7%, CCCCCC[C@@H]([C@@H](C)O)n1cnc2c(N)ncnc21 -0.9%, COc1cc2ncnc(Nc3cccc(Cl)c3)c2cc1OC -1.3%, O=C(O)C1CCCN(CCC=C(c2ccccc2)c2ccccc2)C1 (configuration not stated) -3.9%, NC(Cc1ccc(Cl)cc1)C(=O)O (configuration not stated) -3.4%, NC(Cc1cccc(-c2ccccc2CP(=O)(O)O)c1)C(=O)O (configuration not stated) -2%, CC(C)(Oc1ccc(CCNC(=O)c2ccc(Cl)cc2)cc1)C(=O)O -3.3%, CC(C)(C)c1ccc(C(O)CCCN2CCC(C(O)(c3ccccc3)c3ccccc3)CC2)cc1 (configuration not stated) -4%, Cc1ccc(/C(=C\CN2CCCC2)c2ccccn2)cc1 -2.5%, NCCCNCCCCNCCCN -1.8%, COc1ccc(C2CNC(=O)C2)cc1OC1CCCC1 (configuration not stated) -7.5%, O=C(Nc1ccncc1)c1cc([N+](=O)[O-])ccc1Cl -4.2%, CCCOC(=O)c1c(-c2ccccc2)nc(CC)c(C(=O)SCC)c1CCC -3.6%, O=C(O)c1cc(=O)c2c(Cl)cc(Cl)cc2[nH]1 -1%, CO/N=C(\C(=O)N[C@@H]1C(=O)N2C(C(=O)O)=C(CSc3nc(=O)c(O)nn3C)CSC12)c1csc(N)n1 (some centres not stated) -1.9%, c1ccc([C@H]2CN3CCSC3=N2)cc1 -2.6%, COc1ccc([C@@H]2Sc3ccccc3N(CCN(C)C)C(=O)[C@@H]2OC(C)=O)cc1 -0.6%, CC1(C)CCC(NC(=O)[C@@H](N)CCC(=O)O)CC1 -1.9%, NC1(C(=O)O)CCCCC1 -3.9%, Brc1c(NC2=NCCN2)ccc2nccnc12 -3.8%, O=c1ccn([C@@H]2O[C@H](COP(=O)(O)OP(=O)(O)O)[C@@H](O)[C@H]2O)c(=O)[nH]1 -4.1%, O=C1C(SCCO)=C(SCCO)C(=O)c2ccccc21 -58.7%, CC(C)(C)c1ccc(/C=C/C(=O)Nc2ccc3c(c2)OCCO3)cc1 -1.6%, NCCS(=O)O -0.7%, COc1ccc(Cl)cc1C(=O)NCCc1ccc(S(=O)(=O)NC(=O)NC2CCCCC2)cc1 -5.6%, COC(=O)C1=C(C)NC(C)=C([N+](=O)[O-])C1c1ccccc1C(F)(F)F (configuration not stated) -3.4%, CCn1cc(C(=O)O)c(=O)c2ccc(C)nc21 -5.8%, CCCCc1oc2ccccc2c1C(=O)c1cc(I)c(OCCN(CC)CC)c(I)c1 -1%, Cn1c(=O)c2[nH]c(-c3ccccc3)nc2n(C)c1=O -2.7%, CCCN(CCC)C(=O)C(CCC(=O)O)NC(=O)c1ccccc1 (configuration not stated) -6.3%, O=C1Cc2c([nH]c3ccc(Br)cc23)-c2ccccc2N1 -0.3%, c1ccc(C(NCc2cccnc2)(c2ccccc2)c2ccccc2)cc1 -3.5%, Nc1nc(Cl)nc2c1ncn2[C@@H]1O[C@H](CO)[C@H](O)C1O (some centres not stated) -0.3%, Nc1nnc(-c2cccc(Cl)c2Cl)c(N)n1 -3.6%, NOCC(=O)O -7.4%, COc1ccc2c(c1)CCC1C2CC[C@@]2(C)C1CC[C@@H]2NCCCCCCN1C(=O)CCC1=O (some centres not stated) -2.7%, CC(C)NCC(O)COc1cccc2ccccc12 (configuration not stated) -1.6%, NCCS(=O)(=O)O -4.9%, NC(N)=NC(N)=Nc1ccccc1 -4.7%, CCCCC#Cc1nc(NC)c2ncn([C@@H]3O[C@H](CO)C(O)[C@@H]3O)c2n1 (some centres not stated) -4.5%, CC[C@H](C)C(=O)O[C@H]1CCC=C2C=C[C@H](C)[C@H](CC[C@@H]3C[C@@H](O)CC(=O)O3)[C@H]21 -6.8%

inhibition, active:
O=C(O)CCc1nc(-c2ccccc2)c(-c2ccccc2)o1 3.2%, COc1cc(Cc2cnc(N)nc2N)cc(OC)c1OC 0.5%, CN1CCc2ccccc2Cc2[nH]c3ccccc3c2CC1 6.3%, CCOC(=O)Nc1ccc(NCc2ccc(F)cc2)nc1N 9.8%, CCC(NC(C)C)C(O)c1ccc(O)c(O)c1 (configuration not stated) 6.4%, CC[C@H]1CN2CCc3cc(OC)c(OC)cc3[C@@H]2C[C@@H]1C[C@H]1NCCc2cc(OC)c(OC)cc21 1.7%, c1ccc2c(c1)CCC[C@H]2Nc1nc2ccccc2[nH]1 12.1%, C#CC(N)CCC(=O)O (configuration not stated) 5.9%, CC(=O)Nc1nnc(S(N)(=O)=O)s1 0.8%, CN1C2CCCC1CC(NC(=O)c1nn(C)c3ccccc13)C2 (configuration not stated) 3%, Cn1cnc([N+](=O)[O-])c1Sc1ncnc2nc[nH]c12 0.2%, C=CC[C@H](N)C(=O)O 4.9%, CN(C)CCOC(c1ccccc1)c1ccccc1 4.3%, CN(C)c1ccc(/C=C2\C(=O)Nc3ccccc32)cc1 42.8%, c1ccc(C2CN3CCSC3=N2)cc1 (configuration not stated) 0.3%, NC(N)=Nc1nc(CSCC/C(N)=N/S(N)(=O)=O)cs1 0.1%, O=C(O)CCC/C=C\C[C@@H]1[C@@H](/C=C/[C@H](O)C2Cc3ccccc3C2)[C@@H](F)C[C@@H]1O 7.1%, O=C(CCNNC(=O)c1ccncc1)NCc1ccccc1 3.1%, COc1ccc(NC(=O)/C=C/c2ccc(Cl)cc2)cc1 12.1%, CC(CCc1ccc(O)cc1)NCCc1ccc(O)c(O)c1 (configuration not stated) 17.1%, CC(=O)C(C)=O 2.1%, CN(C)[C@@H]1C(=O)C(C(N)=O)=C(O)[C@@]2(O)C(=O)C3=C(O)c4c(O)ccc(Cl)c4[C@@H](O)[C@H]3C[C@@H]12 9.5%, O=C(O)Cc1c[nH]c2ccc(O)cc12 15.6%, Cn1cc(C(F)(F)F)nc1-c1ccc(OCC(O)CNCCOc2ccc(O)c(C(N)=O)c2)cc1 (configuration not stated) 5.6%, C[C@](Cc1ccc(O)c(O)c1)(NN)C(=O)O 10.8%, CCCn1c(=O)c(C)cn2nc(N)nc12 4.5%, CC(=O)O[C@H]1C(=O)[C@@]2(C)C([C@H](OC(=O)c3ccccc3)[C@]3(O)C[C@H](OC(=O)[C@H](O)[C@@H](NC(=O)c4ccccc4)c4ccccc4)C(C)=C1C3(C)C)[C@]1(OC(C)=O)CO[C@@H]1C[C@@H]2O (some centres not stated) 1.7%, Fc1ccc(C(OCCCc2cnc[nH]2)c2ccc(F)cc2)cc1 4.3%, CCCCCN(C)CCC(O)(P(=O)(O)O)P(=O)(O)O 0.6%, NC1CCN(O)C1=O (configuration not stated) 1.1%, CCCn1cnc2c1c(=O)n(CCCCC(C)=O)c(=O)n2C 2.6%, Cc1oncc1C(=O)Nc1ccc(C(F)(F)F)cc1 6.7%, Cc1ccc([N+](=O)[O-])cc1S(=O)(=O)N(C)C 9.9%, C[C@H](NC(=O)/C(C#N)=C/c1ccc(O)c(O)c1)c1ccccc1 24.4%, CCCCCC(O)CCCC(=O)O (configuration not stated) 1.1%, C[C@@H](CN1CCC(Cc2ccccc2)CC1)[C@@H](O)c1ccc(O)cc1 3.4%, Cc1cc(NC(=O)Nc2ccc3c(ccn3C)c2)sn1 4%, Cn1c(=O)c2c(nc(/C=C/c3cccc(Cl)c3)n2C)n(C)c1=O 11.3%, COC(=O)[C@H]1[C@H]2C[C@H]3c4[nH]c5ccccc5c4CCN3C[C@H]2CC[C@@H]1O 6.1%, O=C1NCc2c1c1c3ccccc3[nH]c1c1[nH]c3ccccc3c21 2.6%, CCN(CC)CCCC(C)Nc1c2ccc(Cl)cc2nc2ccc(OC)cc12 (configuration not stated) 0.7%, O=C1/C(=C/c2ccsc2)CC/C1=C\c1cccs1 3.3%, O=[N+]([O-])c1ccc(-c2nc(-c3ccc(F)cc3)c(-c3ccncc3)[nH]2)cc1 6.9%, O=c1cc(-c2ccc(O)cc2)oc2cc(O)cc(O)c12 15.3%, CCCCCCC(=O)OC1CC(C)(C)NC(C)(C)C1 1.1%, CCN1CCCC1CNC(=O)c1cc(S(N)(=O)=O)ccc1OC (configuration not stated) 3.2%, Oc1ccc(/C=C/c2cc(O)cc(O)c2)cc1 23.2%, N#C/C(=C\c1ccc(O)c(O)c1)C(=O)NCc1ccccc1 26.3%, O=c1c(O)c(-c2ccc(O)cc2O)oc2cc(O)cc(O)c12 41.5%, OCCN1CCN(CCCN2c3ccccc3C=Cc3ccccc32)CC1 6.4%, CN(C)C(=O)n1nnnc1Cc1ccc(-c2ccccc2)cc1 5.2%, CSC(N)=NCCC[C@H](N)C(=O)O 1.7%, CNC[C@H](O)c1ccc(O)c(O)c1 8.4%, O=C1NC(=O)/C(=C/c2ccc(-c3ccc(F)cc3O)o2)S1 27.2%, CCN(CC)CCCN(c1ccccc1)C1Cc2ccccc2C1 40.2%, NCC(O)c1ccc(O)c(O)c1 (configuration not stated) 7.1%, CC(C)NNC(=O)c1ccncc1 1.1%, N#C/C(=C\c1ccc(O)c(O)c1)C(=O)NCCCNC(=O)/C(C#N)=C/c1ccc(O)c(O)c1 25%, Clc1ccc2nsnc2c1NC1=NCCN1 1.5%, C[C@H](CS)C(=O)N1CCC[C@H]1C(=O)O 0.1%, c1ccc2c(c1)CC(N1CCN(c3cccc4c3OCCO4)CC1)C2 4.5%, N=C(N)c1ccc(N)cc1 5.7%, CCCCCN(CCCCC)C(=O)C(CCC(=O)O)NC(=O)c1ccc(Cl)c(Cl)c1 (configuration not stated) 3%, NC[C@@H]1O[C@H](c2ccccc2)Cc2c1ccc(O)c2O 11%, CC(C(O)c1ccc(O)cc1)N1CCC(Cc2ccccc2)CC1 (configuration not stated) 7.3%, CC[N+](CC)(CC)CC 0.9%
